Bioassay records as filed in PubChem BioAssay.
CendR NRP1 mod: modulators of CendR peptide binding to NRP-1, primary screen, biochemical, fluorescence polarization, uHTS | FAM-RPARPAR peptide binding to NRP-1 | inhibition, % at 25 µM | 360,000 compounds, 0.85% hits | AID 602438, 2012;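 active means inhibition or corrected inhibition above about 18%, plus a signal ratio from 0.5 to 1.5, limit read from the data, passing the limit was not always enough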
Myeloid diff 2: induction of myeloid progenitor differentiation, primary screen, cell-based, flow cytometry, MLPCN library; ER-HoxA9 myeloid progenitors, lysozyme-GFP differentiation; calls only at 10 µM; 360,000 compounds, 1% hits; AID 624256, 2012;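 active means normalized GFP-positive differentiation at or above the plate's own cutoff, the solvent-only control mean plus 3 SD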;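 further: cells exposed to compound for four days before flow analysis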
NadD inh: inhibitors of S. aureus NadD, primary screen, biochemical, colorimetric, uHTS | purified NadD enzyme, colorimetric absorbance read-out | inhibition, % at 20 µM | 360,000 compounds, 0.78% hits | AID 602399, 2012; in the data active means inhibition above about 26%
FAS TE block: FAS thioesterase domain inhibitors, primary screen, biochemical, fluorescence intensity, uHTS; inhibition, % at 15 µM; 360,000 compounds, 0.67% hits; recombinant FAS-TE, OMFH fluorogenic substrate, fluorescence endpoint;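 active means compounds whose normalised, plate-corrected inhibition of enzyme fluorescence in the single-dose primary screen is 50% or more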
CRFR2-BP antag: antagonists of CRF-BP/CRF-R2 complex, primary screen, cell-based, HEK293, calcium dye fluorescence, uHTS; inhibition, % at 11.8 µM; 350,000 compounds, 0.59% hits; AID 588475, 2011; CRF-induced calcium fluorescence;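 active means inhibition of the ligand-induced calcium signal above about 50% at the single tested concentration, limit read from the data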
Myeloid diff CP1: inducers of myeloid progenitor differentiation, confirmation, cell-based, GFP/Mac1 flow cytometry, cherry pick 01; ER-HoxA9 myeloid progenitors, GFP/Mac1 double-positive flow; calls only; AID 651706, 2012; 2,300 compounds, 2% hits; shares compounds with Myeloid diff 2;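 active means share of green or green-and-red cells above 9 and 9% in run 1 or 4 and 3% in run 2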
GFP autofluor: compound fluorescence in myeloid differentiation counter-screen. shares compounds with Myeloid diff 2. ER-HoxA9 myeloid progenitors, no estrogen, GFP autofluorescence flow cytometry; vehicle wells 0%, positive control 100%. fluorescence response, % (no concentration beside the values). 2,300 compounds, 7.4% hits. AID 651707;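 active means over 5% cells positive for green fluorescent reporter, or over 2% positive for both it and APC stain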
Numbers stand for hits. An excerpt weighted towards active compounds, which were near 3.6% of everything screened.

For O=c1[nH]c2ccccc2n2c(=S)[nH]nc12 the results were CendR NRP1 mod inactive, Myeloid diff 2 inactive, NadD inh inactive, FAS TE block inactive and CRFR2-BP antag inactive.
`CC(C)c1ccc(Nc2nc(Cl)nc(NCc3ccco3)n2)cc1` gave CendR NRP1 mod inactive, Myeloid diff 2 inactive, NadD inh inactive, FAS TE block inactive and CRFR2-BP antag inactive.
C[C@@H]1c2ccccc2N2C[C@H](Cc3ccc(C(=O)c4ccccc4)cc3)C[C@@H]12 was read as CendR NRP1 mod inactive, Myeloid diff 2 inactive, NadD inh inactive, FAS TE block inactive and CRFR2-BP antag inactive.
For NC(=O)c1cn(-c2ccccc2)nc1-c1cc2ccccc2oc1=O the results were CendR NRP1 mod inactive, Myeloid diff 2 inactive, NadD inh inactive, FAS TE block inactive and CRFR2-BP antag inactive.
`CCC(=O)N1CCc2cc(Br)cc(S(=O)(=O)CCC(=O)NCC3CCCO3)c21` (stereo not given) gave CendR NRP1 mod inactive, Myeloid diff 2 active, NadD inh inactive, FAS TE block inactive, CRFR2-BP antag inactive, Myeloid diff CP1 inactive and GFP autofluor inactive.
`O=C(NCc1ccc2c(c1)OCO2)C1CCN(c2ncccn2)CC1` gave CendR NRP1 mod inactive, Myeloid diff 2 inactive, NadD inh inactive, FAS TE block inactive, CRFR2-BP antag inactive, Myeloid diff CP1 inactive and GFP autofluor inactive.
O=c1[nH]c2ccccc2n2c(C(F)(F)F)nnc12 was read as CendR NRP1 mod inactive, Myeloid diff 2 active, NadD inh inactive, FAS TE block inactive, CRFR2-BP antag inactive, Myeloid diff CP1 inactive and GFP autofluor 5.7.
Screening c1ccc(-c2nc(C3CCCCC3)c3ccccc3n2)cc1 returned CendR NRP1 mod inactive, Myeloid diff 2 inactive, NadD inh inactive, FAS TE block inactive and CRFR2-BP antag inactive.
Screening Cc1ccc(CSCC(=O)N2CCN(c3ccc(F)cc3)CC2)cc1 returned CendR NRP1 mod inactive, Myeloid diff 2 inactive, NadD inh inactive, FAS TE block inactive, CRFR2-BP antag inactive, Myeloid diff CP1 inactive and GFP autofluor inactive.
Screening COc1ccc(CCNC(=O)CCOc2cc(C)ccc2C)cc1OC returned CendR NRP1 mod inactive, Myeloid diff 2 inactive, NadD inh inactive, FAS TE block inactive and CRFR2-BP antag inactive.
Cc1ccc(C(=O)N/C(=C/c2ccc(Cl)cc2)C(=O)N2CCOCC2)cc1 was read as CendR NRP1 mod inactive, Myeloid diff 2 inactive, NadD inh inactive, FAS TE block inactive and CRFR2-BP antag inactive.
Screening S=C(Nc1ccc(Oc2ccccc2)cc1)N(CCCN1CCOCC1)Cc1ccccn1 returned CendR NRP1 mod inactive, Myeloid diff 2 active, NadD inh inactive, FAS TE block inactive, CRFR2-BP antag inactive, Myeloid diff CP1 inactive and GFP autofluor inactive.
For CC(=O)Nc1sc2c(c1-c1nc3ccccc3s1)CN(C(C)C)CC2 the results were CendR NRP1 mod inactive, Myeloid diff 2 inconclusive, NadD inh inactive, FAS TE block inactive and CRFR2-BP antag inactive.
O=C(O)C1C2C=CC(C2)C1C(=O)OC1CC2CCC1C2 (stereo not given) was read as CendR NRP1 mod inactive, Myeloid diff 2 active, NadD inh inactive, FAS TE block inactive, CRFR2-BP antag inactive, Myeloid diff CP1 inactive and GFP autofluor inactive.
For COc1ccc(C2C(=O)N(C3CCCCC3)CC(=O)N2Cc2ccc3c(c2)OCO3)cc1 (stereo not given) the results were CendR NRP1 mod inactive, Myeloid diff 2 inactive, NadD inh inactive, FAS TE block inactive, CRFR2-BP antag inactive, Myeloid diff CP1 inactive and GFP autofluor inactive.
`O=C(CCc1nc2ccccc2c(=O)[nH]1)N1CCCc2ccccc21` gave CendR NRP1 mod inactive, Myeloid diff 2 active, NadD inh inactive, FAS TE block inactive, CRFR2-BP antag inactive, Myeloid diff CP1 inactive and GFP autofluor inactive.
`COc1ccc(NC(=O)c2cc(CN3C(=O)c4ccccc4C3=O)ccc2OC)cn1` gave CendR NRP1 mod inactive, Myeloid diff 2 inactive, NadD inh inactive, FAS TE block inactive and CRFR2-BP antag inactive.
`CC(=O)Nc1cc(-c2ccc(F)cc2)cn2c(-c3ccc(F)c(Cl)c3)cnc12` gave CendR NRP1 mod inactive, Myeloid diff 2 inactive, NadD inh inactive and FAS TE block inactive.
CC(=O)c1cccc(NC(=O)C(C)OC(=O)c2ccc(Br)o2)c1 (stereo not given) was read as CendR NRP1 mod inactive, Myeloid diff 2 inactive, NadD inh inactive, FAS TE block inactive and CRFR2-BP antag inactive.
Screening CSc1cccc(NC(=O)CCNS(=O)(=O)c2ccc3[nH]c(=O)oc3c2)c1 returned CendR NRP1 mod inactive, Myeloid diff 2 inactive, NadD inh inactive, FAS TE block inactive and CRFR2-BP antag inactive.
For CCOCCCNC(=O)Cc1c(C(=O)O)[nH]c2ccc(Cl)cc12 the results were CendR NRP1 mod inactive, Myeloid diff 2 inactive, NadD inh inactive, FAS TE block inactive, CRFR2-BP antag inactive, Myeloid diff CP1 inactive and GFP autofluor inactive.
NS(=O)(=O)c1ccc(Nc2ncccc2[N+](=O)[O-])cc1 was read as CendR NRP1 mod inactive, Myeloid diff 2 active, NadD inh inactive, FAS TE block inactive, CRFR2-BP antag inactive, Myeloid diff CP1 inactive and GFP autofluor inactive.
COc1ccc(OC2C(=O)N(c3ccc(C)c(C)c3)C2c2ccc(OC)c(OC)c2)cc1 (stereo not given) was read as CendR NRP1 mod inactive, Myeloid diff 2 inactive, NadD inh inactive, FAS TE block inactive and CRFR2-BP antag inactive.
O=c1oc2c3c4c(cc2c(C(F)(F)F)c1CCN1CCOCC1)CCCN4CCC3 was read as CendR NRP1 mod inactive, Myeloid diff 2 active, NadD inh inactive, FAS TE block inactive, CRFR2-BP antag inactive, Myeloid diff CP1 inactive and GFP autofluor inactive.
Screening Cc1ccc2oc(=O)n(CCCOc3ccccc3C)c2c1 returned CendR NRP1 mod inactive, Myeloid diff 2 inactive, NadD inh inactive, FAS TE block inactive and CRFR2-BP antag inactive.
`COc1cccc(C(=O)Nc2cccc(-c3ccccc3)c2)c1` gave CendR NRP1 mod inactive, Myeloid diff 2 inactive, NadD inh inactive, FAS TE block inactive and CRFR2-BP antag inactive.
`CCNC(=O)CC1C(=O)N(c2ccccc2)C(=O)N1CCOC` (stereo not given) gave CendR NRP1 mod inactive, Myeloid diff 2 inactive, NadD inh inactive, FAS TE block inactive and CRFR2-BP antag inactive.
Screening COCCN1C(=O)CSCC1(C)C(=O)NC(C)C (stereo not given) returned CendR NRP1 mod inactive and Myeloid diff 2 inactive.
